The record followed here is PubChem BioAssay AID588855 (National Center for Advancing Translational Sciences (NCATS), 2011).

Hit rate of the full screen: of about 410,000 compounds, about 5,000 (1.2%) were called active. Another 13% or so got no clear call; they are omitted. The list comes from a sample in which actives are over-represented; it also holds similar structures and randomly drawn compounds. Values without a mark were called inactive. Calls follow the shape of the dose curve; as a rule, active = well fitted inhibition curve with a large enough effect; inconclusive = small, poorly fitted or top-dose-only effect; inactive = no such curve, though single readings can be large or run the other way.
Potency is read from the fitted curve at half-maximal effect.

The nature of this test: qHTS for Inhibitors of TGF-b. Also: nearly all actives have a fitted effect of over 65% in size. Particulars: HepG2 CAGA-GFP TGF-b/SMAD3 reporter, GFP fluorescence, 18 h, TGF-beta stimulated, 500 pg/mL final; series mostly up to 46.1 µM; activity, negative = inhibition: at the top concentration. The source says: TGF-b is a main component in the TGF-b signaling pathway which plays diverse roles in cellular and development pathways. TGF-b is the mediated by the transcription factors Smads. Although the Smad-dependent pathway is the primary canonical TGF-b signaling node, TGF-b1 can also activate alternative signaling pathways, including those involving MAPK (ERK, JNK and p38). This interaction may mediate or enhance Smad-dependent responses, or can exert Smad-independent effects. The complexity of this signaling cascade allows the TGF-b superfamily to perform unique, overlapping or redundant functions. We believe that targeting the TGF-beta pathway at the Smad-transcription factor level may eliminate the consequences of disrupting the entire pathway and offer specificity without affecting other signaling pathways. Smad3 is the primary transducer of TGF-b's signals and Smad3 regulates many functions attributed to TGF-b signaling. We hypothesize that Smad3 inhibitors will selectively eliminate Smad3-specific TGF-beta signals without undesired off-target effects. We aim to identify Smad3-small molecule antagonists using a quantitative high throughput screening (qHTS) approach.
A high-throughput assay was developed to screen the NIH Molecular Libraries Small Molecule Repository (MLSMR). This is a cell based assay, where TGF-b is tagged with GFP. A counterscreen is run that looks at cytotoxicity (please see summary AID).
MH087449NIH Chemical Genomics Center [NCGC]
NIH Molecular Libraries Probe Centers Network [MLPCN]
Assay Submitter (PI): Sushil Rane, National Institute of […]
Suspensions of trypsinized HEPG2 CAGA-GFP cells were dispensed into white, tissue culture-treated, solid 1536-well plates at 5uL/well (1000 cells/well final concentration) in DMEM medium supplemented with 1% FBS. Plates were incubated at 37 degrees C for 2 hours, after which 23 nL of compounds or DMSO were delivered to each well using a pin tool. One uL of recombinant TGF-beta in DMEM (1% FBS) was then dispensed (500 pg/mL final concentration), and plates were incubated at 37 degrees C for 18 hours. The plates were measured on an Acumen eX3 Explorer plate reader for GFP fluorescence (ex488/em500-530). GFP values were calculated by determining the mean GFP fluorescence of individual cells, and compiling these values for each well to determine a total well GFP signal. The %Activity was determined from the corrected fluorescence values. A titration of the known TGF-B inhibitor SB431542 was included to monitor plate performance, while unstimulated HEPG2 (-TGF-B) control wells were used to normalize %Activity of identified inhibitors; unstimulated wells corresponded to 100%Activity (full inhibition), while stimulated cell controls (+DMSO) were used to normalize 0%Activity (no inhibition).
Concentration-response curves were fitted to the signals arising from the resulting fluorescence. The concentration-effect curves were then classified based on curve quality (r2), response magnitude and degree of measured activity, and compounds were subsequently categorized based on their curve class.
In general terms: In qHTS, concentration-response curves come from the screen itself.
Turning to `OC(CBr)CN1CCCCC1` (stereo not given), the “activity, negative = inhibition” value is 0.422%.
Regarding `CCC(=O)Nc1ccc(Nc2nc(Cl)nc(Nc3ccc(NC(=O)CC)cc3)n2)cc1`, the “activity, negative = inhibition” value was 23.4%.
On the same count and under the same terms, to `O=C(Cc1ccc(Cl)cc1)Nc1ccc2nn(-c3ccc(Cl)cc3)nc2c1` belongs -5.09%.
Consider `CC(=O)/C(=N\Nc1ccc(Cl)cc1Cl)Sc1cccc2cccnc12`, for which the Potency is 2.82 µM (active).
As for `Cc1ccc(C)c(N2CCN(C(c3ccccc3)c3nnc(-c4ccccc4)o3)CC2)c1` (stereo not given), the “activity, negative = inhibition” value was -6.53%.
With `Fc1ccc(C(Nc2ccc(Cl)c(C(F)(F)F)c2)c2nnc(-c3ccccc3)o2)cc1` (stereo not given), the Potency is 10 µM (active).
For the compound `CCc1cc2c(cc3c(=O)n(CC(=O)NCCc4ccc(OC)c(OC)c4)ncn32)s1`, the “activity, negative = inhibition” value was -9.52%.
Still for that read-out and setting: to `COc1ccc(C2=NC(c3ccncc3)=Nc3ccc(Br)cc3N2)cc1` belongs -2.9%; to `CCCN(CCC)C(=O)Cn1c(=O)n(-c2ccc(Cl)cc2)c(=O)c2c3c(sc21)CCCCC3`, 0.91%.
Consider `O=C(NNc1ccccc1Cl)C(O)(c1cccc(C(F)(F)F)c1)c1cccc(C(F)(F)F)c1`, for which the Potency was 15.8 µM (active).
As to `CCC(=O)N1N=C(c2ccc(OC)cc2)CC1c1cn(-c2ccccc2)nc1-c1cccs1` (stereo not given), the “activity, negative = inhibition” value is 2.04%.
Take `O=S(=O)(Nc1ccccc1Cl)c1cccc2nsnc12`: the “activity, negative = inhibition” value is -3.12%.
Same read-out and setting: to `Oc1ccc(N2CCN(C(=S)NCc3ccccc3)CC2)cc1` belongs -0.832%.
Consider `COc1ccc(C(=O)NCCNc2ccc([N+](=O)[O-])cn2)cc1`, for which the “activity, negative = inhibition” value is 1.81%.
Consider `Cc1nc2c(OCc3cccc(Cl)c3)cccn2c1N(C)CC1CC1`, for which the “activity, negative = inhibition” value was -16.2%.
The same measure, in the same setting: for `Cc1ccc(NC(=O)NNC(=O)c2sccc2-n2cccc2)cc1` the value was 19.4%.
For the compound `CC1CCN(c2nc3ccc(C(=O)N4CCN(c5ccccc5)CC4)cc3s2)CC1`, the “activity, negative = inhibition” value is -18.9%.
Regarding `Nc1ccc(Nc2ccccc2)cc1`, the Potency is 14.1 µM (active).
As to `CCOC(=O)c1c(C)oc2cc(Sc3ccccc3)c(O)c(O)c12`, the Potency is 10 µM (active).
Take `O=C(Cn1nc(Cc2cccnc2)c2ccccc2c1=O)NCC1COc2ccccc2O1` (stereo not given): the “activity, negative = inhibition” value was 6.14%.
In the case of `O=C(NCCCN1CCOCC1)c1ccc2c(c1)N(Cc1cccc(F)c1)C(=O)c1ccccc1S2`, the Potency was 11.2 µM (active).
For `OC(Cc1ccc2ccccc2n1)c1ccc(Cl)c(Cl)c1` (stereo not given), the “activity, negative = inhibition” value is 8.76%.
Regarding `COC(=O)c1cccc(Cn2nnc3sc4c(c3c2=O)CCC(C(C)(C)C)C4)c1` (stereo not given), the “activity, negative = inhibition” value was 2.33%.
Take `CN(C)c1ccc(/C=N\Nc2ccc([N+](=O)[O-])cc2[N+](=O)[O-])cc1Cl`: the “activity, negative = inhibition” value was 11.6%.
In the case of `Cc1ccc(-n2nc(CO)c(C(=O)NCCc3ccccc3)n2)cc1`, the “activity, negative = inhibition” value is 0%.
With `CCN(CCCNC(=O)c1ccc(Sc2ccc(C)cc2)c(NC(C)=O)c1)c1cccc(C)c1`, the “activity, negative = inhibition” value was -2.89%.
The same measure, in the same setting: to `Cc1cc(OCC(=O)Nc2ncn[nH]2)c(C)c(C)c1Br` belongs 2.13%; to `COc1ccc(NC(=O)c2sc3nc(-c4cc5cccc(OC)c5oc4=O)[nH]c(=O)c3c2C)cc1`, -21.6%; to `CCC1(C)CC(=O)c2c(ccc3oc(C(=O)Nc4ccc(C(C)=O)cc4)c(C)c23)O1` (stereo not given), 3.5%.
The same measure, in the same setting: for `Fc1ccc(-c2nc(Nc3cccc(Cl)c3)nc3c2COc2ccccc2-3)cc1` the value was -2.73%.
Turning to `CCOc1ccccc1N(CC)C(=O)Nc1cn(C)c(=O)c2ccccc12`, the “activity, negative = inhibition” value was -2.53%.
Consider `CC(=O)c1cccc(-c2cnc3c(NC=O)cc(-c4ccc(N(C)C)cc4)cn23)c1`, for which the Potency was 4.47 µM (active).
`O=C(Nc1ccccc1)Oc1cccc2cccnc12`: the Potency is 8.91 µM (active).
As for `O=C(CSc1ncnc2scc(-c3ccccc3)c12)NCc1ccc2c(c1)OCO2`, the “activity, negative = inhibition” value is -23.1%.
Consider `CC(=O)c1cccc(NC(=S)N2CCCC2)c1`, for which the “activity, negative = inhibition” value was 1.35%.
As to `COc1ccc(CCNC(=O)COC(=O)Cc2cc(OC)c(OC)c(OC)c2)cc1`, the “activity, negative = inhibition” value was -3.46%.
Take `CCc1nn(CC(=O)Nc2cc(C)cc(C)c2)c(=O)c2cc3sccc3n12`: the “activity, negative = inhibition” value was 0.509%.
The same measure, in the same setting: for `O=S(=O)(c1ccc(Br)cc1)c1nnn2c1nc(NC1CCCCCC1)c1sccc12` the value was 43.2%.
As to `Cc1ccccc1C(CC(=O)c1cccs1)C(C#N)C#N` (stereo not given), the Potency is 20 µM (active).
Regarding `COc1ccc(OC)c(CCNC(=O)CCCn2c(=O)c3cccn3c3cccnc32)c1`, the “activity, negative = inhibition” value is -4.81%.
For the compound `CCOC(=O)c1cc(OC(=O)c2ccccc2Cl)n(-c2ccccc2)n1`, the “activity, negative = inhibition” value is -17.4%.
On to `CC1=NNC(=O)C1CCC(=O)N/N=C(\C)c1ccc(Cl)cc1` (stereo not given), for which the “activity, negative = inhibition” value is -12.6%.
Same read-out and setting: to `CN(C(=O)CCN1C(=O)/C(=C/c2ccccc2F)SC1=S)C1CCS(=O)(=O)C1` (stereo not given) belongs -10.2%; to `CCOc1ccc(CNC(=O)c2ccc(CS(=O)c3ccccc3)o2)cc1` (stereo not given), -1.57%.
On the same count and under the same terms, to `Brc1nc2ncnc(NCc3ccco3)c2[nH]1` belongs 17.8%; to `COc1ccc(CNC(=O)CCc2c(C)nn(-c3ccc(N4CCCC4)nn3)c2C)cc1`, -14%.
In the case of `Cc1cccc(N2CCN(C3=C(c4ccccc4)C(=O)c4ccccc43)CC2)c1C`, the “activity, negative = inhibition” value is 17%.
As to `Cc1ccc(NC(=O)c2cc3cc(C)ccc3n2C)cc1`, the “activity, negative = inhibition” value was -0.488%.
Regarding `C/C(=N\NC(=O)Cc1ccc(Cl)cc1)c1ccccn1`, the Potency was 3.98 µM (active).
Turning to `COc1cccc(-c2n[nH]c3c2C(c2cccc(O)c2)N(C)C3=O)c1` (stereo not given), the “activity, negative = inhibition” value is -2.1%.
